From PubChem BioAssay
KDM5B inhibitor – Primary screen for KDM5B Histone Demethylases FDH-coupled qHTS; KDM5B demethylase, FDH-coupled NADH fluorescence (FDH is formaldehyde dehydrogenase); Potency, µM (titrated, usually from 57.7 µM), actives largely listed as inhibitors; 220,000 tested, 2.6% active; active = well fitted inhibition curve with a large enough effect; note: 0% is about no effect; nearly all actives have a fitted effect of over 70% in size
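Compound dilutions met 200 nM (final) KDM5BΔAP for 10 min at room temperature before substrate addition. The substrate mix held 12.5 µM H3K4me3 with cofactors 25 µM α-ketoglutarate and 50 µM Fe²⁺. NADH signal gain over 30 min defined activity.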
* hit, by the source's call; i = inactive. The full list was thinned out, with hits kept by preference. Potency is the fitted concentration of half-maximal effect.

SMILES	KDM5B inhibitor
OC[C@@H]1O[C@H](CNCc2cccc(Cl)c2)[C@H](N2CCN(c3ccccn3)CC2)[C@@H]1O	25µM*
CS(=O)(=O)c1ccccc1C(=O)OCc1ccccc1F	i
CC(c1nc2ccccc2s1)N(C)C(=O)c1cccc(S(=O)(=O)Nc2ccccc2F)c1 (stereo unspecified)	i
N#Cc1cccc(CN2Cc3[nH]cnc3C[C@H]2C(=O)NCc2ccco2)c1	32µM*
Cc1ccccc1-c1ccnc(-c2nnc(C)n2Cc2ccccc2)c1	i
COc1cccc(NC(=O)c2cnc3c(c2)N(Cc2ccccc2)CCC3)c1	32µM*
O=C(c1csc(N2CCN(c3ccccc3)CC2)n1)N1CCN(c2ccccn2)CC1	i
CN(C)c1ccc(NC(=O)c2ccc(N(C)C)cc2)cc1	i
COc1ccccc1CC(=O)N1CCc2nn(C)c(=O)n2CC1	i
O=C(CSc1nc(-c2ccccc2)cc(=O)[nH]1)Nc1oncc1-c1ccc(F)cc1	i
Cc1cnc(C(=O)N2CCCC(CCc3cccc(F)c3)C2)cn1 (stereo unspecified)	i
O=C(c1ccoc1)N1CCN(Cc2ccc(=O)n(CC3CC3)c2)CC1	i
COc1cccc(-c2cc3c(=O)n(CCNC(=O)C4CCCCC4)ccn3n2)c1	i
Cc1noc(C)c1-c1cc2c(c(-c3ccc(CO)cc3)c1)C(=O)N(C)C2	i
COc1ccc(-c2nc3c(c(=O)[nH]2)CCN(C(=O)Nc2ccc(C)cc2C)C3)cc1	25µM*
CCOc1ccccc1OCc1nn2c(C(C)C)nnc2s1	i
COc1ccc(C(=O)N[C@@H]2CCC[C@@H]2C(=O)NCCCn2cccn2)cn1	i
Cc1c(C(=O)NCc2ccc(F)cc2)sc2nc(-c3ccc(F)cc3)cn12	i
CS(=O)(=O)Nc1cccc(CNC(=O)CC2CCCCC2)c1	i
CN1CCN(c2ccc(CNC(=O)c3ccco3)cc2)CC1	i
CC(C)/C=N/NC(=O)CCCCC(=O)N/N=C/C(C)C	i
CCn1cnnc1-c1nn(C)c2c1CN(C(=O)CCC1CCCC1)CC2	22µM*
O=C1[C@@H]2C[C@@H](CN2Cc2cnc3ccccc3c2)Oc2ccccc2N1CC1CC1	45µM*
CC(C)NC(=O)Cc1csc2nc(-c3ccccc3)cn12	i
Cc1ccccc1C(=O)N1CCn2c(nn(-c3ccc(F)cc3)c2=O)C1	i
SMILES	KDM5B inhibitor
Cc1ccc2c(=O)cc(C(=O)Nc3onc4c3CC(C)CC4)oc2c1C (stereo unspecified)	i
COc1c(Cl)cc(NCC(=O)NC(C)(C#N)C(C)C)cc1Cl (stereo unspecified)	i
CCN(CC(=O)NCc1ccc(F)cc1)C(=O)c1ccc2[nH]c(C)c(C)c2c1	i
CCc1cccc(C)c1NC(=O)Cn1c(N(C)Cc2ccccc2)nc(C)cc1=O	i
Cc1cccc(C(=O)NCc2nnc3cc(-c4nc(C(C)C)no4)ccn23)c1	28µM*
Cc1ccncc1C(=O)N1CCOc2c(O)cc(-c3ccccc3C)cc2C1	i
CCCNC(=O)Cc1csc2nc(C)c(-c3cc(C)n(-c4ccc(Cl)c(Cl)c4)n3)c(=O)n12	28µM*
Cc1cc(C)n(C(C)CC(=O)Nc2ccc(C)c(F)c2)n1 (stereo unspecified)	i
Cc1ccc(/C=C2\CC(c3ccccc3)c3ccccc3C2=O)cc1 (stereo unspecified)	i
O=C(O)Cn1cc(C(C(=O)O)N2CCN(Cc3ccccc3)CC2)c2ccc(Cl)cc21 (stereo unspecified)	i
O=C(NCc1ccccc1)NCC1Cn2cccc2C(=O)N1Cc1ccccc1 (stereo unspecified)	i
COc1ccc(C(=O)OCc2ccccc2C#N)c(OC)c1	i
COc1cc(/C=N/O)c(Br)c(Br)c1OC	i
Cc1nc(-c2cc3ccc(OCC(=O)NCC(C)C)cc3oc2=O)cs1	i
CN(CCCNC(=O)c1ccncc1)CC(F)(F)F	i
Cc1ccc(-c2cnc(CCC(=O)N3CCOCC3)o2)cc1C	i
O=C(c1ccc(Cn2nnc3ccccc32)cc1)N1CCN(S(=O)(=O)c2ccccc2)CC1	i
CC(C)CNC(=O)c1cc(C2CC2)nc2onc(C3CCNC3)c12 (stereo unspecified)	100µM*
COc1ccc(Cl)cc1N1CC(c2nc3ccccc3n2C)CC1=O (stereo unspecified)	i
COc1cc2c(cc1OC)C(C[C@H]1CN(C(=O)c3ccc(C#N)cc3)CC[C@H]1CC(=O)O)=NCC2	i
COCCNc1nc2c(S(=O)(=O)c3ccc(C)cc3)nnn2c2ccccc12	79µM*
COc1ccc(C(=O)N2CCC[C@H]2c2nc(-c3ccc(OC)c(OC)c3)no2)cc1OC	i
Cc1cc2c(-c3ccc(S(C)(=O)=O)cc3)nc(-c3c(C)noc3C)cc2[nH]1	35µM*
CC1(C(=O)N2CCCC2)CCCc2cnc(Nc3cccnc3)nc21 (stereo unspecified)	i
COc1ccc(-c2[nH]nc3c2C(c2ccc4c(c2)OCO4)CC(=O)O3)cc1 (stereo unspecified)	i
SMILES	KDM5B inhibitor
COc1ccc(-c2coc3cc(OCC(=O)Nc4ccccc4Cl)ccc3c2=O)cc1	i
O=C(O)CCC(NC(=O)C(c1ccccc1)c1ccccc1)C(=O)O (stereo unspecified)	i
O=C1NC2(CCCN(Cc3ccccc3)C2)Oc2ccccc21 (stereo unspecified)	i
O=[N+]([O-])c1cc(NS(=O)(=O)c2cc(Cl)sc2Cl)ccc1F	i
O=C(N[C@H]1CCN2C(=O)c3cc(/C=C/c4ccc(O)cc4)ccc3NC(=O)[C@H]12)c1cnccn1	i
CCC(C(=O)NCc1nnc2c(-c3nc(C4CC4)no3)cccn12)c1ccccc1 (stereo unspecified)	32µM*
CCCSc1ncc(Cl)c(C(=O)Nc2ccc(C)cc2C)n1	i
C[S+](=O)([O-])c1ccc(-c2nc(C(=O)NCc3cccnc3)n3ccccc23)cc1	i
Cc1cc(C)n(CCC(=O)NCC2Cn3cccc3C(=O)N2Cc2ccccc2)n1 (stereo unspecified)	i
O=C(Nc1cccnc1)c1cc(-c2ccccc2)nc2ccccc12	i
Cc1cc(C(=O)OCC(=O)NCc2ccc(F)cc2)c2ccccc2n1	i
CCOc1cccc(CNC)c1OCc1ccc(Cl)cc1	i
CC1(CNCc2ccccc2)COc2ccc(C(=O)Nc3cccnc3)cc2N1 (stereo unspecified)	i
CCc1ccc(C(=O)N2CCN(c3nc4ccccc4o3)CC2)cc1	i
CCc1ccc(C(=O)NCCOC)cc1	i
COc1ccc(-c2cc(C(=O)Oc3ccc(F)cc3)no2)cc1	i
O=C(c1ccco1)N1CCC(C2CCN(Cc3cccnc3)CC2)C1 (stereo unspecified)	i
COc1ccc(-c2ccnc3nc(CC(C)C)nn23)cc1	i
Cc1cccc2c(=O)c(-c3ccccc3)c(NC(=O)c3ccco3)oc12	i
CCc1ccc(C(=O)C2CC(=O)Nc3c2c(C)nn3-c2ccc(F)cc2F)s1 (stereo unspecified)	i
CN(C)Cc1ccc(-c2cc3c(ccn3Cc3ccncc3)c(N3CCOCC3)n2)cc1	40µM*
Cc1cc(NC(=O)CCNC(=O)c2ccc3ccccc3c2)n[nH]1	i
CCNc1c(NC(=O)Nc2cccc(Cl)c2C)c(=O)oc2ccccc12	i
O=C(N[C@@H]1CN(Cc2ccccn2)CCC[C@H]1O)c1ccc(OCc2ccccc2)cc1	i
CC(=O)c1ccc(NC(=O)CSc2nnc3ccc(-c4ccc(F)cc4)nn23)cc1	i
CN(C)C(=O)c1nc(C(C)(C)C)c2cnccn12	89µM*
O=C(Nc1cccc(C(F)(F)F)c1)c1nc2c(o1)CCN(Cc1cnc[nH]1)CC2	i
Cc1ccc(C)c(N2CCN(C(=O)Cn3cnc(S(=O)(=O)N4CCOCC4)c3)CC2)c1	i
CCCCCCCCOc1ccc(-c2ccc(CCCCCCCC)cn2)cc1F	i
